GALK inhibitor – GALK (human) enzyme inhibition | P51570 | recombinant GALK, Kinase-Glo ATP luminescence, 1 h | Potency, µM (top dose mostly 57.5 µM), usual class: inhibitors | 44,000 tested, under 10 active
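Luminescent ATP-depletion readout (Kinase-Glo Plus) after 1 h room-temperature incubation of human GALK (5 nM) with galactose 100 µM and ATP 35 µM, pH 8.0 HEPES/Mg2+ buffer; compounds tested in qHTS format.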
GALC G270D up – enhancers of human galactocerebrosidase G270D mutant activity in cells. P54803. 145M-Twi-hGALC-G270D cells, HMU-beta-Gal fluorescence, 48 h. Potency, µM (top dose mostly 57.5 µM), hits mostly activators. 45,000 compounds, 0.1% hits. AID 1159614; further: nearly all actives have a fitted effect of over 65% in size
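qHTS, 1536-well; 145M-Twi-hGALC-G270D cells (WT line also made) in DMEM/F12 + 10% FBS; compound incubation on live cells; HMU-β-gal 0.1 mM final, pH 5.2, NaTC; carbonate stop; fluorescence increase = enhanced residual activity.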
B2AR arrestin ag – agonists recruiting beta-arrestin to human beta2-adrenergic receptor; P07550; HTLA Tango cells, beta-arrestin recruitment, luciferase luminescence, 18 h; Potency, µM (series often up to 46.1 µM), usual class: activators; 44,000 tested, under 10 active; AID 1347077
Target sequence (P07550 whole entry, looked up): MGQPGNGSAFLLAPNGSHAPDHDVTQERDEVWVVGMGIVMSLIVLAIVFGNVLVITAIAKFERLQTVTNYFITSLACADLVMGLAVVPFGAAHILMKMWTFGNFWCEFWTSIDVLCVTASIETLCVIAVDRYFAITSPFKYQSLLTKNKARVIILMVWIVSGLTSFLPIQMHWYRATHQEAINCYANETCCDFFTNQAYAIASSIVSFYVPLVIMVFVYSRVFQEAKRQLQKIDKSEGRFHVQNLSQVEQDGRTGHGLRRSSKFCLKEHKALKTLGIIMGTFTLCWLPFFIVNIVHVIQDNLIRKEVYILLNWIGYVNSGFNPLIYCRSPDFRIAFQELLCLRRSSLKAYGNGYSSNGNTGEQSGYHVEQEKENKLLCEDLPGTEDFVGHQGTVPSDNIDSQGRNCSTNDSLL
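First, Tango cells carrying beta2-AR and beta-arrestin fusions received compound up to 46 microM. After 18 hr at 37 degrees C, luciferase substrate was added for 15 minutes, then luminescence gave %Activity for curve fitting.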
FH mod – Identification of activators of human fumarate hydratase by quantitative high-throughput screening | Fumarate hydratase, mitochondrial (Homo sapiens), P07954 | FH coupled MDH/diaphorase resazurin fluorescence, 15 min | Potency, µM (top dose mostly 79.9 µM), actives largely listed as inhibitors | 54,000 compounds, 0.22% hits | AID 1347055, 2019; further: the screen sought activators but most active calls are inhibition curves; nearly all actives have a fitted effect of over 45% in size
DRV1 agonist – activates human resolvin D1 receptor GPR32; activation, % at 76.9 µM; 48,000 compounds, 2.5% hits; CHO-K1 GPR32 beta-arrestin PathHunter luminescence, 90 min; zero percent set by DMSO-only wells; O75388;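 active means activation of at least 60% and not above a set upper limit, about 1 call in 100 departs from these limits; inconclusive means activation of 40% to 60%, or above that upper limit; inactive means activation under 40%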
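Using DMSO wells as EC0, agonist-induced signal was taken as chemiluminescence from beta-Gal reconstituted upon beta-arrestin recruitment to GPR32 in CHO-K1 cells after 90 min compound treatment.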
PTAP-TSG101 blk – inhibitors of HIV-1 PTAP binding to human TSG101, validation; Fluorescence polarization, FITC-PTAP peptide/Tsg101, 20 min; Potency, µM (titrated, usually from 115 µM), most hits filed as inhibitors; 44,000 tested, under 10 active; AID 1347069; Q99816
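Fluorescence polarization binding of Tsg101 binding domain (10 uM final) to FITC-labeled PTAP-motif peptide (50 nM final) in HEPES pH 7.5/NaCl/Tween 20/EDTA/TCEP buffer; 20 min at r.t. Actives by curve class, <25 µM, efficacy <60% inhibition.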
Numbers stand for hits; n = inactive; u = inconclusive; x = no result shown; ! = not confirmed by another sample. Only some compounds are listed: those with a hit (about 2.6% of all), similar ones and a draw of the others. Unless noted, the call rests on the fitted dose curve; in most records, active means well fitted curve in the direction sought with a large enough effect; inconclusive means small, poorly fitted or top-dose-only effect, or another doubt; inactive means no such curve, though single readings can be large; an effect the other way counts as inactive or inconclusive.

SMILES | GALK inhibitor | GALC G270D up | B2AR arrestin ag | FH mod | DRV1 agonist | PTAP-TSG101 blk
NC(=O)c1ccc(OCC2NC(=O)C3CCCN3C2=O)cc1 (centres undefined) | x | x | x | n | x | x
NS(=O)(=O)c1cccc2c1c([N+](=O)[O-])cc1nc(O)c(O)nc12 | x | x | x | 18µM | n | x
Cn1c(=O)n(C)c2cc(N3CCCCC3)c(NC(=O)c3c(F)cccc3F)cc21 | n | x | n | x | 118.1 | n
O=S(=O)(Nc1ccc(F)cc1F)c1ccc(-n2cccn2)cc1 | n | n | n | n | 75 | n
CCCCN(CCCC)c1nc(-c2ccccc2)nc2ccccc12 | n | n | n | n | 110 | n
Cn1ncc2c(NCc3ccccc3Cl)nc(NCCO)nc21 | n | n | n | n | n | n
CC1(C)CCCC2(C)C1C(O)C=C(CO)C2(O)C(=O)O (centres undefined) | x | x | x | n | x | x
CCOc1ccc(CNCc2c(C(=O)O)c(C)n(Cc3c(F)cccc3Cl)c2C)cc1OC | n | n | n | n | n | n
COc1ccc2c(c1O)OC[C@H]1c3ccc(O)cc3O[C@@H]21 | x | x | x | n | x | x
CN(C)c1nc(NC2CCC(NCCc3ccc(Br)cc3OC(F)(F)F)CC2)nc2ccccc12 (centres undefined) | x | x | x | n | x | x
CCc1ccc(Nc2ncnc3sc4c(c23)CCCC4)cc1 | n | n | n | n | n | n
Cc1ccc(NS(=O)(=O)c2ccc(-n3cccn3)cc2)cc1Cl | n | n | n | n | 73 | n
COc1ccc(-c2ccc3c(N)c(C(=O)NCc4ccc(C)cc4)sc3n2)cc1 | n | n | n | n | n | n
COC(=O)C[C@H]1[C@]2(C)C3=C(C)[C@H](c4ccoc4)C[C@H]3O[C@@H]2[C@H](O)C2[C@](C)(C(=O)OC)C=CC(=O)[C@@]21C (some centres undefined) | x | x | x | n | x | x
Cc1cccc(C(=O)Nc2ccc3oc(-c4cccc5c(Br)cccc45)nc3c2)c1 | n | n | n | n | n | n
C/C=C/c1ccc(O)c(OC)c1 | x | n | x | u | n | x
COc1ccc(C(=O)c2sc3nc(-c4ccc(F)cc4)ccc3c2N)cc1 | n | n | n | n | 97.7 | n
Cn1nc(-c2ccc(OCC(=O)Nc3cccc(C(F)(F)F)c3)cc2)c2ccccc2c1=O | n | n | n | n | 85 | n
CCOC(=O)c1[nH]c(C)c(C(=O)NCc2ccc(F)cc2)c1C | u | n | n | n | n | n
CCCC(C(=O)O)c1c(C)nc2ccc(Cl)cc2c1-c1ccccc1 (centres undefined) | x | x | x | n | x | x
COCCCNc1nc(NCc2ccc(C)cc2)c2cnn(C)c2n1 | n | n | n | n | 69.1 | n
CN(C)S(=O)(=O)N(CC(=O)NCCSc1ccccc1)c1ccccc1 | n | n | n | n | n | n
CC(O)C1NC(=O)C2CCCN2C1=O (centres undefined) | x | x | x | n | x | x
Cc1ccc(S(=O)(=O)Nc2ccc3nc(-c4ccc(F)cc4)oc3c2)cc1 | n | n | n | u | 66.5 | n
OCc1ccc(O[C@@H]2O[C@H](CO)[C@@H](O)[C@H](O)[C@H]2O)cc1 | x | x | x | n | x | x
SMILES | GALK inhibitor | GALC G270D up | B2AR arrestin ag | FH mod | DRV1 agonist | PTAP-TSG101 blk
Cc1cccc(C(=O)Nc2ccc3oc(-c4ccncc4)nc3c2)c1 | n | n | n | n | 72 | n
O=C(Nc1ccc(C(F)(F)F)cc1)C1CCC(CNS(=O)(=O)c2cccc3nsnc23)CC1 (centres undefined) | n | n | n | n | 114 | n
CN(C)S(=O)(=O)N(CC(=O)NCCSc1ccc(Cl)cc1)c1ccccc1 | n | n | n | n | 69.9 | n
Cc1ccc(C)c(NC(=O)Cn2c(=O)oc3cc(S(=O)(=O)NCc4ccccc4)ccc32)c1 | n | n | n | n | 72 | n
O=C(CCCn1c(=O)[nH]c2ccsc2c1=O)N1CCN(c2cccc(C(F)(F)F)c2)CC1 | n | n | n | n | 91.5 | n
O=S(=O)(Nc1ccc2nc(-c3ccc(F)cc3)oc2c1)c1ccccc1 | n | n | n | u | u | n
CCOc1ccc(NC(=O)Nc2cc3c(cc2N2CCCCC2)n(C)c(=O)n3C)cc1 | n | n | n | n | 107.0 | n
O=C(Nc1ccc(Cl)c(C(F)(F)F)c1)C1CCN(S(=O)(=O)c2cccc3nonc23)CC1 | n | n | n | n | 79.0 | n
C[C@H]1CC(=O)Nc2cccc(-c3cnn(C(C)(C)C)c3)c2N1 | x | x | x | n | x | x
CC(C)(C)c1ccc(C(=O)NNc2ncnc3c2cnn3-c2ccccc2)cc1 | n | n | n | n | 104 | n
COc1ccc(-c2c(C)c3ccc(O)c(CN4CCCC(C)C4)c3oc2=O)cc1OC (centres undefined) | n | 20µM | n | n | n | n
CC(C)(C)c1ccc(C(=O)NNc2ncnc3c2cnn3-c2ccc(Cl)cc2)cc1 | n | n | n | n | n | n
COc1c2c(cc3c1-c1c(cc4c(c1OC)OCO4)CC(C)C(C)C3)OCO2 (centres undefined) | x | x | x | n | x | x
COc1cccc(NC(=O)Cn2c(=O)n(Cc3ccco3)c(=O)c3cc(OC)c(OC)cc32)c1 | n | n | n | n | 74 | n
Cc1c(CNCCCc2ccccc2)c(C(=O)O)c(C)n1Cc1ccc(Cl)cc1 | n | n | n | n | 94.9 | n
N#C/C(=C\c1ccc(-c2ccc(Cl)c(C(=O)O)c2)o1)c1nc2ccccc2[nH]1 | n | n | n | 40µM | n | n
Cc1nn(C)c2c1C(c1ccc(C(F)(F)F)cc1)C(C#N)=C(N)O2 (centres undefined) | x | x | x | n | x | x
CCOC(=O)c1cnc2c(ccc3ccccc32)c1Nc1ccccc1OC | n | n | n | n | 85.0 | n
COc1ccc(NC(=O)C2CCCN(S(=O)(=O)c3ccc4c(c3)CCCC(=O)N4)C2)cc1OC (centres undefined) | n | n | n | n | 63 | n
Cc1ccc(-c2n[nH]c3c2C(c2cccc(O)c2)N(c2ccc(C(=O)O)cc2)C3=O)cc1 (centres undefined) | n | n | n | u | n | n
OC[C@H]1O[C@@H](Oc2cc(O)cc(-c3cc4ccc(O[C@@H]5O[C@H](CO)[C@@H](O)[C@H](O)[C@H]5O)cc4o3)c2)[C@H](O)[C@@H](O)[C@@H]1O | x | x | x | n | x | x
O=C1C[C@@H](c2ccc(O)cc2)Oc2cc(O)ccc21 | x | x | x | n | x | x
Cc1ccc(CNS(=O)(=O)c2ccc3[nH]c4c(c3c2)CCCC4)cc1 | n | n | n | u | 72 | n
O=C(CC1C(=O)OCCN1Cc1ccccc1)Nc1cccc(C(F)(F)F)c1 (centres undefined) | n | n | n | n | 112.4 | n

Compound activity as filed in PubChem BioAssay.
